HP1b chromo inh: HP1-beta chromodomain-methylated histone interaction inhibition. 390,000 compounds, 0.56% hits. Potency, µM (titrated, usually from 114 µM), without a hit: top-dose activity change, negative = inhibition, usual class: inhibitors. AlphaScreen HP1-beta / biotin-H3K9me3 peptide binding. P83916; note: nearly all actives have a fitted effect of over 70% in size
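HP1-beta protein (50 nM final) preincubated 30 min at room temperature with biotinylated H3(1-18)K9me3 peptide (50 nM) in PBS pH 7.4, 0.01% Tween-20, then compound added for 30 min. AlphaScreen streptavidin donor/nickel chelate acceptor beads (10 ug/mL final), 30 min dark, luminescence read.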
VDR inh: vitamin D3 receptor (human) inhibition | AID 504847 | Potency, µM, for inactives: max response, negative = inhibition, usual class: inhibitors | VDR-SRC2-3 peptide fluorescence polarization, 2 h | P11473 | 400,000 compounds, 0.93% hits; note: % is set by controls: 0 for no effect and ±100 for the full control effect
Target sequence (P11473 whole entry, looked up): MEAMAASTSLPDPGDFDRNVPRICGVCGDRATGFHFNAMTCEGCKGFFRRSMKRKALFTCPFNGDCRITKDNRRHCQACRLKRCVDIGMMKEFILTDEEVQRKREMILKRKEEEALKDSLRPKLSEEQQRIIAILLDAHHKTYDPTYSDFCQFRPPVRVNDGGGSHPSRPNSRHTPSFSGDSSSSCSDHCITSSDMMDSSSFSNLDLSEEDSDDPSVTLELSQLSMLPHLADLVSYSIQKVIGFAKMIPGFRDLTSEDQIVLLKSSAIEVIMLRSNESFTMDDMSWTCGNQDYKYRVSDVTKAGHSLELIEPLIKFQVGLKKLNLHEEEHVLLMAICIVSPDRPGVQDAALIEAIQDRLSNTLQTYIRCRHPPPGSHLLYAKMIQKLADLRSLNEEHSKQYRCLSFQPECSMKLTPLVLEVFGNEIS
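Inhibition of the VDR/SRC2-3 peptide interaction is quantified by fluorescence polarization. Compounds (23 nl, pintool) incubate with the reagents for 2 hours at ambient room temperature.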
PLK1 PBD block: PLK1 (human) polo-box domain binding inhibition; Plk1 PBD binding of FITC phosphopeptide, fluorescence polarization; Potency, µM, without a hit: max response, negative = inhibition, hits mostly inhibitors; 360,000 compounds, 2.8% hits; AID 720504; note: series mostly up to about 57 µM; % is set by controls: 0 for no effect and ±100 for the full control effect; nearly all actives have a fitted effect of over 65% in size
JMJD2A Tudor: blocks the human JMJD2A Tudor domain | O75164 | 390,000 compounds, 4.4% hits | AlphaScreen JMJD2A-Tudor / H3K4me3 peptide binding | Potency, µM (highest dose often 114 µM), without a hit: at the top dose activity change, negative = inhibition, hits mostly inhibitors; note: % is set by controls: 0 for no effect and ±100 for the full control effect; nearly all actives have a fitted effect of over 50% in size
BAZ2B inh: BAZ2B (human) inhibition; AID 504333; AlphaScreen BAZ2B-H3K14Ac peptide displacement; Potency, µM (highest dose often 114 µM), inactives show top-dose activity change, negative = inhibition, usual class: inhibitors; 360,000 compounds, 4.4% hits; Q9UIF8; note: % is set by controls: 0 for no effect and ±100 for the full control effect; nearly all actives have a fitted effect of over 60% in size
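Multi-concentration screen (max 110 uM) measuring displacement of acetylated histone H3 peptide from BAZ2B by AlphaScreen, using 50 nM protein, 50 nM peptide and 10 ug/mL streptavidin donor plus Ni-chelate acceptor beads.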
G9a inh: blocks human histone lysine methyltransferase G9a | AID 504332 | Potency, µM (series often up to 102 µM), without a hit: at the top dose activity, negative = inhibition, most hits filed as inhibitors | G9a H3K9 monomethylation, AlphaScreen, 2 h | 350,000 compounds, 8.8% hits; note: % is set by controls: 0 for no effect and ±100 for the full control effect; nearly all actives have a fitted effect of over 75% in size
Target sequence (Q96KQ7 913-1193 limits assumed): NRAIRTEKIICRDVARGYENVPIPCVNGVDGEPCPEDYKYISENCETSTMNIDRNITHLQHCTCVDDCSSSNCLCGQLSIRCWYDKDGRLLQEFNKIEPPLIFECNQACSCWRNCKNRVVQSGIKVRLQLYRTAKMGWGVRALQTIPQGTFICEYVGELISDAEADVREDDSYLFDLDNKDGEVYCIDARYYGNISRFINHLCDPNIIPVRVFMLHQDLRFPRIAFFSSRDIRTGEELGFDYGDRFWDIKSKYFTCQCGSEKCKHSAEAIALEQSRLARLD
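G9a (20 nM) was preincubated 15 min with compound, then reacted 2 h at room temperature with 500 nM biotin-H3K9 peptide and 20 µM SAM. Monomethyl-H3K9 detected by AlphaScreen using anti-H3K9me1 antibody.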
* marks the source's active call; other numbers are inactive results; u = inconclusive; x = not tested or not shown; ! = a repeat was not active; [ ] = remark or other dose. A selection: hits, their analogues and other compounds. The true share with any hit is near 11%. Calls come from the whole dose curve; as a rule, active = well fitted curve in the direction sought with a large enough effect; inconclusive = small, poorly fitted or top-dose-only effect, or another doubt; inactive = no such curve, though single readings can be large; an effect the other way counts as inactive or inconclusive. Potency is the fitted concentration of half-maximal effect.

SMILES	HP1b chromo inh	VDR inh	PLK1 PBD block	JMJD2A Tudor	BAZ2B inh	G9a inh
CCC(C)N1C(=O)/C(=C/c2ccc3c(c2)CCN3CCCCl)C(=O)NC1=S (centres undefined)	u	0.6%	0.947µM*	50.1µM*	50.1µM*	12.6µM*
COc1ccc(CN2CCN(C(=O)Cc3ccccc3)CC2)cc1Br	u	-10.0%	1.0%	25.1µM*	u	x
O=c1[nH]c(=O)n(-c2cccc3ccccc23)c(O)c1C=NCCCn1ccnc1	30.0%	4.1%	-8.3%	-5.8%	56.2µM*	-7.4%
CCCCN(CC)c1c([N+](=O)[O-])cc(C(F)(F)F)cc1[N+](=O)[O-]	x	-18.3%	x	x	x	x
CC(C)c1cc2c(c(O)c1O)[C@@]1(C(=O)O)CCCC(C)(C)[C@@H]1CC2	x	20µM*	x	x	x	3.55µM*
COc1cccc(N=Nc2c(O)[nH]c(=S)[nH]c2=O)c1	2.7%	-1.1%	-11.4%	-26.2%	-32.5%	50.1µM*
CCOC(=O)c1ccccc1C(=O)OCC	55.0%	-9.3%	-18.7%	-5.5%	x	18.4%[59 µM]
COc1ccc(N2C(=O)NC(=O)/C(=C\c3ccccc3[N+](=O)[O-])C2=O)cc1	13.2%	50.1µM*	11.9µM*	-16.2%	-14.9%	8.91µM*
Cc1ccc2c(c1)CC1(CN2C)C(=O)NC(=O)N(c2ccc(C)c(C)c2)C1=O (centres undefined)	33.6%	7.0%	-18.6%	-16.5%	-22.6%	8.91µM*
COc1ccc(NC(=S)NC(NC(=O)CF)C(Cl)(Cl)Cl)cc1[N+](=O)[O-] (centres undefined)	u	-5.2%	29.9µM*	u	u	22.4µM*
CCOC(=O)c1c(/N=C/C2C(=O)NC(=S)NC2=O)sc(C)c1C	x	x	x	x	-10.1%	35.5µM*
CC(=O)OC1C[C@@]2(C)C(c3ccoc3)C[C@H]3O[C@@]32[C@@]2(C)C(=O)C(O)=C3C(C)(C)C(=O)C=C[C@]3(C)C12 (some centres undefined)	x	3.98µM*	x	x	x	-42.0%[2.33 µM]
C=CCc1cc(C=C2C(=O)NC(=O)NC2=O)cc(OC)c1OCc1ccc(C(=O)O)cc1	44.1%	89.1µM*	11.9µM*	-27.4%	-7.4%	31.6µM*
CCCN1CCc2cc(O)cc3c2[C@H]1Cc1ccc(O)c(O)c1-3	11.2µM*	5.01µM*!	-23.7%	12.6µM*	x	1.12µM*
CC(=O)OC1C(=O)[C@]2(C)C(O)CC3OC[C@]3(OC(C)=O)C2[C@@H](OC(=O)c2ccccc2)[C@]2(O)CC(O)C(C)=C1C2(C)C (some centres undefined)	x	13.2%	x	x	x	x
Cc1cc(/C=C2\C(=O)NC(=O)N(c3ccc(F)cc3)C2=O)c(C)n1-c1cccc(C(=O)O)c1	6.5%	8.6%	16.8µM*	-25.9%	-36.5%	35.5µM*
COc1nnc(-c2ccc(N3CCCCC3)c(NC(=O)c3ccc(Cl)cc3)c2)c2ccccc12	13.4%	-14.3%	x	-7.2%	-7.4%	u
CN1C[C@H](C(=O)N[C@]2(C)O[C@@]3(O)C4CCCN4C(=O)[C@H](Cc4ccccc4)N3C2=O)C[C@@H]2c3cccc4[nH]cc(c34)C[C@H]21 (some centres undefined)	x	x	x	x	x	17.1%[12.7 µM]
NCCc1c[nH]c2ccc(C(N)=O)cc12	38.9%	1.6%	3.9%	0.0%	-0.2%	35.5µM*!
COC1=CC(=O)O[C@@H](/C=C\c2ccccc2)C1	x	2.1%	x	x	x	29.4%[21.5 µM]
COC(=O)c1ccc(NC(=O)c2cccn(Cc3ccccc3C)c2=O)cc1	19.6%[57 µM]	-5.7%	x	-14.2%	3.8%	6.8%[59 µM]
Cc1ccc(N2C(=O)CC(=O)NC2=O)cc1Cl	38.1%	-11.6%	-10.2%	-6.9%	-14.2%	x
COc1ccc(Cn2c(=O)oc3ccc(C)cc32)cc1OC	64.8%	-6.1%	-8.0%	-9.9%	-1.8%	10.0%[12.7 µM]
COC[C@H]([C@@H](O)[C@@H](O)C(=O)NCC[C@@H](C)c1nc(/C=C/C[C@H]2OC3(C[C@H](O)[C@H]2C)OC([C@@H](C[C@@H](O)[C@@H](C)[C@@H](O)[C@@H](C)/C=C(C)/C(C)=C/C=C/C(C)=C\C#N)OC)[C@@H](OP(=O)(O)O)C3(C)C)co1)N(C)C (some centres undefined)	x	2.1%	x	x	x	27.1%[59 µM]
CCN(CCCl)Cc1ccccc1Br	30.6%	7.8%	u	u	x	18.5%[12.7 µM]
SMILES	HP1b chromo inh	VDR inh	PLK1 PBD block	JMJD2A Tudor	BAZ2B inh	G9a inh
O=C(O)c1cccc2c1NC(c1cccc([N+](=O)[O-])c1)C1CC(Sc3ccccc3[N+](=O)[O-])C(Cl)C21 (centres undefined)	u	58.9%	13.4µM*	22.4µM*	22.4µM*	15.8µM*
O=c1[nH]c(O)c(N=Nc2ccc3c(c2)OCCO3)c(=O)[nH]1	-23.1%	20.8%	-4.6%	u	u	50.1µM*
Cn1cccc1/C=C1\C(=O)NC(=O)N(Cc2ccccc2)C1=O	u	u	u	u	50.1µM*	u
COc1ccc(/C=C/c2nc3ccccc3c(=O)n2-c2ccc(C)cc2)cc1O	9.1%	-12.9%	x	-10.7%	-12.9%	6.4%[59 µM]
CCC(C)C1O[C@]2(C=CC1C)CC1CC(C/C=C(\C)[C@H](OC3CC(OC)C(O[C@H]4CC(OC)[C@@H](O)C(C)O4)C(C)O3)[C@@H](C)/C=C/C=C3\COC4C(O)C(C)=C[C@H](C(=O)O1)[C@@]34O)O2 (some centres undefined)	x	-2.2%	x	x	x	-30.8%[2.33 µM]
CCCCc1ccc(NC(=O)c2ccc3c(c2)CCN3S(=O)(=O)CC)cc1	-0.9%	0.9%	x	u	u	u
CC1CN1P(=O)(Oc1ccccc1)N1CC1C (centres undefined)	26.9%	-14.1%	5.7%	-5.5%	x	x
CC(=O)O[C@@H]1C[C@@]2(C)C(c3ccoc3)C[C@H]3O[C@]32[C@]2(C)C(=O)C(O)=C3C(C)(C)C(=O)C=C[C@]3(C)C12 (some centres undefined)	x	14.1µM*	x	x	x	x
O=c1c2ccccc2nc(/C=C/c2cccnc2)n1Cc1ccccc1	u	u	-10.8%	22.4µM*	10µM*	x
CC(CN)CC(=O)O (centres undefined)	x	2.3%	x	x	x	1.9%[59 µM]
N/C(=N\N=C/c1ccc(-c2ccc(O)c(C(=O)O)c2)o1)N[N+](=O)[O-]	15.8µM*	-8.7%	11.2µM*	11.2µM*	25.1µM*	25.1µM*
CSc1ccc(CN2CCN(c3ccccc3C)CC2)cc1	-11.9%	4.1%	-1.0%	4.47µM*	u	12.6µM*
CC/C(=N\Nc1ccccc1)c1c(O)n(-c2ccc(OC)cc2)c(=O)[nH]c1=O	12.4%	-1.3%	-1.1%	-14.2%	-20.2%	39.8µM*
Cc1ccc2c(c1Cl)NC(C(=O)O)C1CC(Sc3ccccc3[N+](=O)[O-])C(Cl)C21 (centres undefined)	u	1.3%	26.7µM*	56.2µM*	14.1µM*	x
C=CCN1C(=O)NC(=O)C(Cc2ccc(OC)c(OC)c2)C1=O (centres undefined)	19.2%	u	-16.5%	-2.1%	2.9%	u
C[C@@H]1Cc2c(Cl)cc(C(=O)N[C@H](Cc3ccccc3)C(=O)O)c(O)c2C(=O)O1	x	-7.4%	x	x	x	x
Fc1ccc(C(OCCN2CCN(C/C=C/c3ccccc3)CC2)c2ccc(F)cc2)cc1	x	-16.5%	x	x	x	11.2µM*
O=c1[nH]c(N2CCN(Cc3ccc4c(c3)OCO4)CC2)nc2c1CCC2	39.8%	-10.9%	-5.9%	-12.3%	3.6%	1.1%[12.7 µM]
Fc1ccc(CNCCc2ccc3c(c2)OCO3)cc1	6.6%	-15.7%	-4.1%	56.2µM*	u	50.1µM*
